Results on 13 molecules are retold here after paper PMC7826789 (International Journal of Molecular Sciences, 2021).
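Note: KINOMEscan scanMAX binding as percent activity remaining versus control; lower means stronger binding.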

The subject of the assay is FGFR4. As to conditions: Compound Concentration (nM):1000.
Take `CC1=C(C(=O)Nc2ccc3[nH]ncc3c2)C(c2ccc3ccccc3c2)CC(=O)N1` (stereo not shown) [GSK270822A]: the “Percent Control” value was 58%.
`COc1cc(C=NNc2ncnc3c2cnn3-c2ccccc2)ccc1O` [GW513184X]: the “Percent Control” value is 100%.
As for `Cl.O=C(O[C@H]1CN[C@H](C#Cc2cc3ncnc(Nc4ccc5c(cnn5Cc5ccccc5)c4)c3s2)C1)N1CCOCC1` [GSK200398A], the “Percent Control” value was 89%.
As to `O=C(Nc1n[nH]c2nc(-c3ccc(O)cc3)c(Br)cc12)C1CC1` [SB-725317], the “Percent Control” value is 100%.
`Cl.O=C(Nc1ccc(Oc2ccc3[nH]c(NC(=O)c4ccccc4)nc3c2)cc1)Nc1cc(C(F)(F)F)ccc1F` [GW709042A]: the “Percent Control” value is 100%.
For the molecule `CCS(=O)(=O)c1ccc(OC)c(Nc2ncc(-c3cccc(OC)c3)o2)c1` [GW580509X], the “Percent Control” value was 100%.
Consider `COc1ccccc1-c1cc(/C=C2\C(=O)Nc3ncc(Br)cc32)cc(Br)c1O` [GW442130X], for which the “Percent Control” value is 100%.
As to `NS(=O)(=O)c1ccc(N/N=C2\C(=O)Nc3ccc(C(=O)NCCc4c[nH]cn4)cc32)cc1` [GW300660X], the “Percent Control” value is 100%.
With `NS(=O)(=O)c1ccc(N/N=C2\C(=O)Nc3ccc(C(=O)NCc4ccncc4)cc32)cc1` [GW300657X], the “Percent Control” value was 100%.
Turning to `NS(=O)(=O)c1ccc(N/N=C2\C(=O)Nc3ccc(Cl)cc32)cc1` [GW280670X], the “Percent Control” value is 100%.
Consider `Cl.O=S1CCN(Cc2ccc(-c3ccc4ncnc(Nc5ccc(OCc6ccccc6)c(F)c5)c4c3)o2)CC1` [GW576924A], for which the “Percent Control” value was 100%.
As to `NS(=O)(=O)c1ccc(N/N=C2\C(=O)Nc3ccc(-c4cnco4)cc32)cc1` [GW276655], the “Percent Control” value was 82%.
As to `COc1cccc(-c2c[nH]c3c(N/N=C/c4ccncc4)ncnc23)c1` [GW814408X], the “Percent Control” value was 100%.
